Screen size: about 5,500 compounds; about 2,000 (36%) were called active. Roughly 18% stayed inconclusive and do not appear here. Cut-off read from the data, not from the text of the source: active = normalized growth mostly below about 0.91 (no sharp cut-off); inconclusive = no clear call, values can overlap the other calls; inactive = mostly above about 0.92. Some of the results follow.
Test: chemical genetic growth profiling, strain panel (AID 1159580);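 note: tested at 20 µM; growth read once vehicle control cultures reached saturation at 30 °C; 1 = growth at the plate median or of vehicle wells; lower values mean less growth of the strain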
Conditions: S. cerevisiae deletion strains, growth OD

Measured: normalized growth

N#C/C(=N/Nc1ccc(Cl)cc1)C(=O)C1CC1
inactive: locus YDL214C, strain PRR2, stronger effect = lower value 0.807 | locus YFR019W, strain FAB1, stronger effect = lower value 0.916 | locus YGR052W, strain FMP48, stronger effect = lower value 0.666 | locus YHR079C, strain IRE1, stronger effect = lower value 0.604 | locus YHR082C, strain KSP1, stronger effect = lower value 0.691 | locus YHR205W, strain SCH9, stronger effect = lower value 0.711 | locus YJL128C, strain PBS2, stronger effect = lower value 0.862 | locus YJL157C, strain FAR1, stronger effect = lower value 0.757 | locus YJR066W, strain TOR1 (second series), stronger effect = lower value 0.737 | locus YJR066W, strain TOR1, stronger effect = lower value 0.643 | locus YKL067W, strain YNK1, stronger effect = lower value 0.763 | locus YKL101W, strain HSL1, stronger effect = lower value 0.802 | locus YLR133W, strain CKI1, stronger effect = lower value 0.811 | locus YML070W, strain DAK1, stronger effect = lower value 0.735 | locus YMR205C, strain PFK2 (second series), stronger effect = lower value 0.774 | locus YNL020C, strain ARK1, stronger effect = lower value 0.805 | locus YOL136C, strain PFK27, stronger effect = lower value 0.752 | locus YOR061W, strain CKA2, stronger effect = lower value 0.81 | locus YPR106W, strain ISR1, stronger effect = lower value 0.92 | locus YPR111W, strain DBF20, stronger effect = lower value 0.876 | strain NNK1, stronger effect = lower value 0.885
active: locus YAR019C, strain CDC15, stronger effect = lower value 0.863 | locus YBL105C, strain PKC1, stronger effect = lower value 0.86 | locus YBR135W, strain CKS1, stronger effect = lower value 0.854 | locus YBR136W, strain MEC1, stronger effect = lower value 0.86 | locus YBR160W, strain CDC28, stronger effect = lower value 0.863 | locus YDL017W, strain CDC7, stronger effect = lower value 0.865 | locus YDL028C, strain MPS1, stronger effect = lower value 0.859 | locus YDL101C, strain DUN1, stronger effect = lower value 0.903 | locus YDL108W, strain KIN28, stronger effect = lower value 0.86 | locus YDL132W, strain cdc53, stronger effect = lower value 0.847 | locus YDR052C, strain DBF4, stronger effect = lower value 0.862 | locus YDR054C, strain cdc34, stronger effect = lower value 0.848 | locus YDR226W, strain ADK1, stronger effect = lower value 0.855 | locus YDR477W, strain SNF1, stronger effect = lower value 0.674 | locus YER123W, strain YCK3, stronger effect = lower value 0.492 | locus YER133W, strain GLC7, stronger effect = lower value 0.626 | locus YFL009W, strain cdc4, stronger effect = lower value 0.844 | locus YFL029C, strain CAK1, stronger effect = lower value 0.853 | locus YFR003C, strain YPI1, stronger effect = lower value 0.857 | locus YFR028C, strain CDC14, stronger effect = lower value 0.854 | locus YGR040W, strain KSS1, stronger effect = lower value 0.665 | locus YGR092W, strain DBF2, stronger effect = lower value 0.332 | locus YHR030C, strain SLT2, stronger effect = lower value 0.416 | locus YIL147C, strain SLN1, stronger effect = lower value 0.865 | locus YJL095W, strain BCK1, stronger effect = lower value 0.416 | locus YJR016C, strain ILV3, stronger effect = lower value 0.854 | locus YKL048C, strain ELM1, stronger effect = lower value 0.793 | locus YKL193C, strain SDS22, stronger effect = lower value 0.851 | locus YKL203C, strain TOR2, stronger effect = lower value 0.706 | locus YLR113W, strain HOG1, stronger effect = lower value 0.567 | locus YLR403W, strain SFP1, stronger effect = lower value 0.646 | locus YMR001C, strain CDC5, stronger effect = lower value 0.855 | locus YMR277W, strain FCP1, stronger effect = lower value 0.847 | locus YNL006W, strain LST8, stronger effect = lower value 0.856 | locus YNL161W, strain CBK1, stronger effect = lower value 0.86 | locus YNL183C, strain NPR1, stronger effect = lower value 0.551 | locus YNL207W, strain RIO2, stronger effect = lower value 0.842 | locus YNL222W, strain SSU72, stronger effect = lower value 0.848 | locus YNL307C, strain MCK1 (second series), stronger effect = lower value 0.641 | locus YOL078W, strain AVO1, stronger effect = lower value 0.846 | locus YOR119C, strain RIO1, stronger effect = lower value 0.667 | locus YOR231W, strain MKK1, stronger effect = lower value 0.576 | locus YOR329C, strain SCD5, stronger effect = lower value 0.86 | locus YPL031C, strain PHO85, stronger effect = lower value 0.592 | locus YPL153C, strain RAD53, stronger effect = lower value 0.595 | locus YPL204W, strain HRR25, stronger effect = lower value 0.554 | locus YPL209C, strain IPL1, stronger effect = lower value 0.853 | locus YPL256C, strain CLN2, stronger effect = lower value 0.65 | locus YPR025C, strain CCL1, stronger effect = lower value 0.856 | strain TSCII, stronger effect = lower value 0.85
